From PubChem BioAssay (Tox21)
Several values for one entry are separate records, joined by “and”; a condition that tells them apart may be missing. Identical values can stand only once. Results filed as inconclusive are left out. Some structures have more than one record in an assay (separate samples or runs), and their calls can disagree. Activity calls are given as the source filed them. Calls follow the shape of the dose curve; as a rule, active = well fitted curve in the direction sought with a large enough effect in the repeat runs; inconclusive = weak or mixed curves; inactive = no such curve, though single readings can be large; an effect the other way counts as inactive or inconclusive.

Columns and labels:
[1] = Human pregnane X receptor (PXR) small molecule agonists, qHTS cell viability counter screen (AID 1346977); also: nearly all actives have a fitted effect of over 50% in size; also: potency is read from the fitted curve at half-maximal effect
Outline: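 Measures live-cell protease fluorescence (CellTiter-Fluor) in PXR-Luc HepG2 cells treated 24hr with compounds at 37C. Cells had 5hr to attach before pin transfer of DMSO solutions.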

[2] = Caspase-3/7 induction in HepG2 cells by small molecules, qHTS assay (AID 1346978); also: nearly all actives have a fitted effect of over 15% in size; also: potency is read from the fitted curve at half-maximal effect
Outline: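 Wild-type HepG2 cells, 2,000/well, settled 5 hr at 37 C and 5% CO2, then compound-treated for 17 hr; caspase-3/7 activity read by luminescent Caspase-Glo 3/7 after 30 min at room temperature.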

[3] = Caspase-3/7 induction in CHO-K1 cells by small molecules, qHTS cell viability counter screen (AID 1346979); also: nearly all actives have a fitted effect of over 35% in size; also: potency is read from the fitted curve at half-maximal effect
Outline: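 In the same wells as the caspase read, viability of compound-treated wild-type CHO-K1 cells was assessed using CellTiter-Fluor, added after 16hr at 37C and measured by fluorescence following 1hr further incubation.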

[4] = Caspase-3/7 induction in CHO-K1 cells by small molecules, qHTS assay (AID 1346980); also: nearly all actives have a fitted effect of over 15% in size
Outline: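 Wild-type CHO-K1 cells exposed to compounds for 17hr at 37 C, 5% CO2. Caspase-3/7 activity then measured by Caspase-Glo 3/7 luminescence after 30min at room temperature.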

[5] = Caspase-3/7 induction in HepG2 cells by small molecules, qHTS cell viability counter screen (AID 1346981); also: nearly all actives have a fitted effect of over 30% in size; also: potency is read from the fitted curve at half-maximal effect
Outline: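 Multiplexed with the caspase-3/7 assay: HepG2 cells, 16 hr compound treatment, CellTiter-Fluor viability detection by fluorescence.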

[6] = biological target: Nuclear receptor subfamily 1 group I member 2 (Homo sapiens) (UniProt O75469); experiment: Human pregnane X receptor (PXR) small molecule agonists, qHTS assay (AID 1346982); also: nearly all actives have a fitted effect of over 35% in size; also: potency is read from the fitted curve at half-maximal effect
Outline: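 We seeded PXR-Luc HepG2 cells in assay medium containing 5% charcoal-stripped FBS, added compounds 5 hr later, incubated 24 hr, and read luminescence with ONE-Glo reagent.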

[7] = biological target: Nuclear receptor subfamily 1 group I member 2 (Rattus norvegicus) (UniProt Q9R1A7); experiment: Rat pregnane X receptor (rPXR) activation by small molecules, qHTS assay (AID 1346983); details: rPXR luciferase reporter cells, One-Glo luminescence, 24 h; max activation: stronger effect = higher value; also: nearly all actives have a fitted effect of over 20% in size; also: potency is read from the fitted curve at half-maximal effect
Outline: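 Cell-based rPXR activation assay: rPXR cells, 2,000 per well, rested 5hr at 37 C, then exposed to compounds in DMSO for 24 hr at 37 C. Luciferase activity read by One-Glo luminescence after 30 min at room temperature.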

[8] = biological target: Nuclear receptor subfamily 1 group I member 2 (Homo sapiens) (UniProt O75469); experiment: CYP3A4 induction through human pregnane X receptor (PXR) by small molecules, qHTS assay (AID 1346984); also: nearly all actives have a fitted effect of over 40% in size; also: potency is read from the fitted curve at half-maximal effect
Outline: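 qHTS, concentration-response format: HepG2 DPX-2 line, PXR/CYP3A4-luc. Exposure 24 h, 37C. Substrate Luciferin-IPA 3uM final, 3 h. Detection One-Glo, 30 min RT.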

[9] = biological target: Nuclear receptor subfamily 1 group I member 2 (Homo sapiens) (UniProt O75469); experiment: Human pregnane X receptor (PXR) activation by small molecules, qHTS assay (AID 1346985); also: nearly all actives have a fitted effect of over 40% in size; also: potency is read from the fitted curve at half-maximal effect
Outline: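 DPX-2 cells (HepG2 co-transfected with a PXR response element and a CYP3A4-promoter luciferase construct) were seeded at 2,000 per well, rested 5 hr at 37C, then exposed to DMSO-dissolved compounds for 24 hr. Activation was read as luciferase luminescence.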
% is scaled to controls: 0 for no effect and ±100 for the full control effect.

Chain of Nuclear receptor subfamily 1 group I member 2 (Rattus norvegicus) (Q9R1A7 whole entry, looked up): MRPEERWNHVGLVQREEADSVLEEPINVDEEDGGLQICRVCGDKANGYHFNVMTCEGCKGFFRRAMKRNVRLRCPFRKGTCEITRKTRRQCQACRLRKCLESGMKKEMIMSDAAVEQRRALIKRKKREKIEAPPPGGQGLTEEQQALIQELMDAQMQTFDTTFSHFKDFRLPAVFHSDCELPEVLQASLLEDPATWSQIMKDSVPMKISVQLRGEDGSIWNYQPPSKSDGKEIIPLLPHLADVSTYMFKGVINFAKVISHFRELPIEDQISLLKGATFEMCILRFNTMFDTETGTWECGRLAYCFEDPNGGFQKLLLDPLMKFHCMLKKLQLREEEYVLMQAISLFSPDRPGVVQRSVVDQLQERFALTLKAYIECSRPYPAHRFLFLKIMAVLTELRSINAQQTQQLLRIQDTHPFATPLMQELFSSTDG
Chain of Nuclear receptor subfamily 1 group I member 2 (Homo sapiens) (O75469 whole entry, looked up): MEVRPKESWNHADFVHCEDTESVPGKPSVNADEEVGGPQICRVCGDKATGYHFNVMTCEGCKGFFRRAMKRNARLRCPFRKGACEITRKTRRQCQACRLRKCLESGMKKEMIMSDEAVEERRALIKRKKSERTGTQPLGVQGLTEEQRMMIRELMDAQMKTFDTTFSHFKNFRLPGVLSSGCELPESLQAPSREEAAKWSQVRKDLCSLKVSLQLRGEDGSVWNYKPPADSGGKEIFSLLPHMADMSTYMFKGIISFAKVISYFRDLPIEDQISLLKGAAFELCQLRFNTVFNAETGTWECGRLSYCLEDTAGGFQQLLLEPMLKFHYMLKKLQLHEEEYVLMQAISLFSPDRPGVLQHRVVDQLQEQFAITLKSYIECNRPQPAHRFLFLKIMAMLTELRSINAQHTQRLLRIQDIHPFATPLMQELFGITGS

CN(C)CCN(Cc1cccs1)c1ccccn1
20 µM (active) and inactive: Potency [6]
inactive: Potency [1] | Potency [2] | Potency [3] | Potency [4] | Potency [5] | max activation [7] -1.17% | Potency [8] | Potency [9]

Cc1cc2nc3c(=O)[nH]c(=O)nc-3n(C[C@H](O)[C@H](O)[C@H](O)CO)c2cc1C
30.3 µM (active) and inactive: Potency [6]
inactive: Potency [2] | Potency [4] | max activation [7] -0.456% | Potency [9]

Cn1cnc([N+](=O)[O-])c1Sc1ncnc2nc[nH]c12
active: Potency [3] 51.1 µM | Potency [5] 48.2 µM
inactive: Potency [2] | Potency [4] | Potency [6]

CC(C)OB(OC(C)C)OC(C)C
inactive: Potency [1] | Potency [2] | Potency [3] | Potency [4] | Potency [5] | Potency [6]

CC(C)OC(=O)C(C)(C)Oc1ccc(C(=O)c2ccc(Cl)cc2)cc1
active: Potency [3] 54.5 µM | Potency [6] 27.3 µM
inactive: Potency [1] | Potency [2] | Potency [4] | Potency [5]

Brc1cc(Oc2cc(Br)c(Br)c(Br)c2Br)c(Br)c(Br)c1Br
active: Potency [6] 9.73 µM
inactive: Potency [1] | Potency [2] | Potency [3] | Potency [4] | Potency [5]

O=C(Nc1ccc(Cl)cc1)Nc1ccc(Cl)c(Cl)c1
inactive: Potency [2] | Potency [4] | max activation [7] -13.1% | Potency [8] | Potency [9]
active: Potency [1] 7.08 µM and 12.2 µM and 13.3 µM | Potency [3] 19.2 µM and 17.2 µM and 18.8 µM | Potency [6] 7.66 µM

Nc1ccccc1N
inactive: Potency [4]
active: Potency [2] 2.22 µM and 9.41 µM | Potency [5] 15 µM | Potency [6] 1.76 µM and 7.7 µM
inactive and 47.2 µM (active): Potency [3]

O=C1c2cccc(O)c2C(=O)c2c(O)cccc21
inactive: Potency [1] | Potency [2] | Potency [3] | Potency [4] | Potency [5] | Potency [6] | max activation [7] -1.61% | Potency [8] | Potency [9]

CCCCC(CC)COP(=O)(OCC(CC)CCCC)OCC(CC)CCCC (stereo not given)
inactive and 4.86 µM (active): Potency [6]
inactive: Potency [1] | Potency [2] | Potency [3] | Potency [4] | Potency [5]

C[C@]12CC[C@H]3[C@@H](CCC4=CC(=O)CC[C@@]43C)[C@@H]1CC[C@@H]2C(=O)CO
21.7 µM (active) and inactive: Potency [6]
inactive: Potency [1] | Potency [2] | Potency [3] | Potency [4] | Potency [5] | Potency [8] | Potency [9]

CCOC(=O)C(C#N)=C(c1ccccc1)c1ccccc1
active: Potency [6] 24.3 µM and 11.9 µM | Potency [9] 12.6 µM
inactive: Potency [1] | Potency [2] | Potency [3] | Potency [4] | Potency [5]

C=C(C)C1CC=C(C)CC1 (stereo not given)
inactive: Potency [1] | Potency [2] | Potency [3] | Potency [4] | Potency [5] | Potency [6] | max activation [7] -4.17% | Potency [8] | Potency [9]

CN(C)C(=N)N=C(N)N
inactive: Potency [1] | Potency [2] | Potency [3] | Potency [4] | Potency [5] | max activation [7] -2.9%

Cc1c(C(N)=O)cc([N+](=O)[O-])cc1[N+](=O)[O-]
inactive: Potency [1] | Potency [2] | Potency [3] | Potency [4] | Potency [5] | Potency [6] | max activation [7] 0.724% | Potency [8] | Potency [9]

Cc1ncc[nH]1
inactive: Potency [1] | Potency [2] | Potency [3] | Potency [4] | Potency [5] | max activation [7] 1.32%

C[Si](C)(C)O[Si](C)(C)C
68.2 µM (active) and inactive: Potency [6]
inactive: Potency [1] | Potency [2] | Potency [3] | Potency [4] | Potency [5] | max activation [7] -1.76% | Potency [8] | Potency [9]

C[C@]12CCC(=O)C=C1CC[C@@H]1[C@@H]2C(=O)C[C@@]2(C)[C@H]1CC[C@]2(O)C(=O)CO
inactive: Potency [1] | Potency [2] | Potency [3] | Potency [4] | Potency [5] | Potency [6] | max activation [7] 0.346% | Potency [8] | Potency [9]

O=[N+]([O-])c1ccc2c(c1)Cc1ccccc1-2
active: Potency [6] 48.5 µM and 54.5 µM
inactive: Potency [1] | Potency [2] | Potency [4] | Potency [5]

CC(C)Oc1ccc2c(=O)c(-c3ccccc3)coc2c1
inactive: Potency [1] | Potency [2] | Potency [4] | Potency [5] | Potency [8]
active: Potency [6] 2.98 µM and 1.06 µM | Potency [7] 0.316 µM

Oc1ccc(O)cc1
inactive: Potency [1] | Potency [2] | Potency [4] | Potency [5]
active: Potency [3] 43 µM and 68.6 µM
54.2 µM (active) and inactive: Potency [6]

O=S(=O)(O)c1ccc(O)cc1
inactive: Potency [1] | Potency [2] | Potency [3] | Potency [4] | Potency [5] | Potency [6] | max activation [7] -1.73% | Potency [8] | Potency [9]

CC(=O)O[C@]1(C(C)=O)CC[C@H]2[C@@H]3C=C(Cl)C4=CC(=O)[C@@H]5C[C@@H]5[C@]4(C)[C@H]3CC[C@@]21C
inactive: Potency [1] | Potency [2] | Potency [4] | Potency [5] | Potency [8] | Potency [9]
61.1 µM (active) and inactive: Potency [6]

Cc1[nH]c(=O)c(C#N)cc1-c1ccncc1
inactive: Potency [1] | Potency [2] | Potency [3] | Potency [4] | Potency [5] | max activation [7] 1.02% | Potency [8] | Potency [9]
active: Potency [6] 1.37 µM

O=C1OC2(c3cc(Br)c(O)c(Br)c3Oc3c2cc(Br)c(O)c3Br)c2c(Cl)c(Cl)c(Cl)c(Cl)c21
inactive: Potency [2] | Potency [4] | Potency [6]
active: Potency [1] 2.51 µM and 11.7 µM | Potency [3] 6.87 µM and 14.8 µM | Potency [5] 9.7 µM and 16.6 µM

CC(=O)Oc1ccccc1C(=O)Nc1ncc([N+](=O)[O-])s1
inactive: Potency [2] | Potency [4] | max activation [7] -18.4% | Potency [8] | Potency [9]
active: Potency [1] 12.4 µM and 16.8 µM | Potency [3] 12.4 µM and 18.8 µM | Potency [5] 15.7 µM and 21.1 µM | Potency [6] 11.1 µM and 2.11 µM

Cc1cccc(N(C)C(=S)Oc2ccc3ccccc3c2)c1
inactive: Potency [1] | Potency [2] | Potency [3] | Potency [4] | Potency [5] | max activation [7] 2.58%
active: Potency [6] 17.2 µM and 11.9 µM | Potency [8] 5.01 µM | Potency [9] 8.91 µM

O=C(c1ccccc1)c1ccc(O)cc1O
active: Potency [6] 62.3 µM and 61.1 µM
inactive: Potency [1] | Potency [2] | Potency [4] | Potency [5]

O=C(OCc1ccccc1)c1ccccc1O
inactive: Potency [1] | Potency [2] | Potency [3] | Potency [4] | Potency [5] | Potency [6]

O=C(COc1ccc(Cl)cc1)N1CCN(Cc2ccc3c(c2)OCO3)CC1
34.4 µM (active) and inactive: Potency [6]
inactive: Potency [1] | Potency [2] | Potency [3] | Potency [4] | Potency [5] | max activation [7] 0.0978% | Potency [8] | Potency [9]

O=C(/C=C/C=C/c1ccc2c(c1)OCO2)N1CCCCC1
active: Potency [6] 10.9 µM
inactive: Potency [1] | Potency [2] | Potency [4] | Potency [5]

Nc1ccc(S(=O)(=O)Nc2cnc3ccccc3n2)cc1
inactive: Potency [1] | Potency [2] | Potency [3] | Potency [4] | Potency [5] | Potency [6] | max activation [7] 6.27% | Potency [8] | Potency [9]

O=C(Nc1ccc([N+](=O)[O-])cc1Cl)c1cc(Cl)ccc1O
active: Potency [1] 1.22 µM and 1.46 µM | Potency [3] 2.17 µM and 2.59 µM | Potency [6] 686 nM and 291 nM
inactive: Potency [2] | Potency [4]

Nc1ccc(Cl)cc1Cl
inactive: Potency [1] | Potency [2] | Potency [3] | Potency [4] | Potency [5] | Potency [6]

Cc1cccc(C(=O)O)c1
inactive: Potency [4]
9.57 µM (active) and inactive: Potency [6]
3.4 µM (active) and inactive: Potency [3]
active: Potency [1] 14.1 µM
13.5 µM (active) and inactive: Potency [2]
